Screening data from PubChem.
Hits are enriched below; roughly 3.4% of the tested compounds scored in any of these assays.
GPR151 activ = activators of human GPR151; Q8TDV0; PathHunter beta-arrestin GPR151 cells, luminescence; activation, % at 11.2 µM; 1% of 650,000 active; in the data active means activation above about 4.9%
TEAD-YAP inh = TEAD-YAP interaction inhibition; HEK-TIYL cells, TEAD-Gal4/YAP UAS-luciferase luminescence; inhibition, % at 9.12 µM; 1.4% of 640,000 active; in the data active means inhibition above about 32%
MITF primary = blocks human microphthalmia-associated transcription factor | AlphaScreen MITF homodimerization, bead proximity signal | inhibition, % at 2.6 µM | 0.91% of 650,000 active | AID 1259374; in the data active means inhibition above about 50%
FBW7 activator = human FBW7 E3 ligase activation, primary screen | Q969H0 | AlphaScreen FBW7–phospho-cyclin E peptide binding, activator screen | normalized activity (activation), % at 26.1 µM | 0.13% of 650,000 active | AID 1259310; in the data active means normalized activity above about 1.9%;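 further: purified mutant Fbw7 with reduced substrate affinity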
MITF inh conf = confirmation of human MITF inhibitors | inhibition, % at 2.6 µM | shares compounds with MITF primary | AID 1259372 | 16% of 4,700 active | AlphaScreen MITF homodimerization, biotin/His-MITF beads;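 active means inhibition above a cutoff derived from the DMSO control wells, cut at about 28% in these data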;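 further: inhibitors lower the bead chemiluminescence by keeping MITF from dimerizing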
AlphaScreen intf2 = counter-screen: compounds optically interfering with AlphaScreen | shares compounds with MITF primary | LysRS AlphaScreen counterscreen, signal interference, triplicate | inhibition, % at 2.6 µM | 7.6% of 4,700 active;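 active means inhibition above a cutoff derived from the DMSO control wells, cut at about 30% in these data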
A number is an active result; – = inactive; · = not tested or not shown.

SMILES	GPR151 activ	TEAD-YAP inh	MITF primary	FBW7 activator	MITF inh conf	AlphaScreen intf2
Cn1c(Nc2nc(NCc3nc4ccccc4[nH]3)c3ncn(-c4ccccc4)c3n2)nc2ccccc21	–	–	–	–	·	·
CC1CN(CCCOc2ccc(Br)cc2Cl)CC(C)O1 (configuration not stated)	–	–	58	–	–	–
COCCNC(=O)C(=O)NC(C)c1ccccc1 (configuration not stated)	–	–	–	–	·	·
CCOc1cccc(/C=N/NC(=O)c2ccc(C)cc2C)c1O	–	–	–	–	·	·
Cc1cccc(C)c1OCCCCn1ccnc1	–	–	70	–	–	–
Cn1nccc1C(=O)N/N=C/c1ccccc1	–	–	–	–	·	·
O=c1c2cc(Cl)ccc2nc2ccc(N3CCCC3)nn12	–	–	–	–	·	·
CCCCc1nc2ccccc2c(NC(=O)CN(CCCC)CCCC)c1CCC	–	–	83	–	–	–
C=CCNc1nc(-c2ccc(OC(C)=O)cc2)cs1	–	–	–	–	·	·
O=C(CN1CCN(C(=O)c2cnccn2)CC1)c1cccs1	–	–	52.8	–	–	–
O=[N+]([O-])c1ccc(CN2CCN(C/C=C/c3ccccc3)CC2)o1	–	–	65	–	–	–
COc1ccc(CN2CCN(CCOc3ccccc3)CC2)c(OC)c1OC	–	–	72	–	–	–
CC(=O)C1=C(O)C(=O)N(CCN2CCNCC2)C1c1ccc(F)cc1 (configuration not stated)	–	–	101	–	–	–
O=C(CSc1nnc(CNC(=O)c2ccc(F)cc2)o1)NCc1ccco1	–	–	–	–	·	·
Cc1cc(C(=O)N/N=C/c2ccc(OC(F)F)cc2)c2ccccc2n1	–	54.5	–	–	·	·
CCN(CC)C(=O)CSc1nnc(NC(=O)/C=C/c2ccccc2)s1	–	–	–	–	·	·
CCCCNCCOc1ccccc1F	–	–	64.5	–	–	–
Cc1cc(C(=O)NCC2CCC3(CCN(CC4=CC[C@H]5C[C@@H]4C5(C)C)CC3)O2)n(C)n1 (some centres not stated)	–	–	–	–	·	·
O=C(c1ccsc1)N1CCOc2ccc(CN3CCN(c4ccccc4)CC3)cc2C1	–	–	73	–	–	–
CN(C)CCNCCCOc1ccccc1-c1ccccc1	–	–	74.3	–	–	–
COc1ccc(N(CC(=O)Nc2ccc(Cl)cc2C)S(C)(=O)=O)cc1OC	–	–	–	–	·	·
COc1ccc(CCNc2nc(-c3ccccc3)ncc2C)cc1	–	42.2	–	–	·	·
CCC(C)c1ccccc1OCCCCN1CCNCC1 (configuration not stated)	–	–	70	–	–	–
COc1ccc(-n2c(-c3cccc([N+](=O)[O-])c3)n[nH]c2=S)cc1	–	–	–	–	·	·
COc1ccc(/C=C2\SC(=S)NC2=O)cc1O	–	–	–	–	·	·
SMILES	GPR151 activ	TEAD-YAP inh	MITF primary	FBW7 activator	MITF inh conf	AlphaScreen intf2
O=C(COc1ccc2c3c(c(=O)oc2c1)CCC3)NNC(=O)c1ccccn1	–	–	–	–	·	·
CCn1c(-c2ccc(OC)cc2)csc1=Nc1ccc(NC(C)=O)cc1	–	65	–	–	·	·
O/N=C/c1cn(CC(O)Cn2cnc3ccccc32)c2ccccc12 (configuration not stated)	–	–	–	–	·	·
COc1cc(S(=O)(=O)Nc2ccc(I)cc2)c(C)cc1C	–	–	–	–	·	·
COc1ccc(OC)c(NS(=O)(=O)c2ccc([N+](=O)[O-])cc2)c1	–	–	–	–	·	·
Cc1ccc(OCCNCCC(=O)O)cc1	–	–	57	–	–	–
CCOc1ccc(OCC(O)CNC2CCN(Cc3ccccc3)CC2)cc1 (configuration not stated)	–	–	–	–	·	·
COc1ccc(N(CC(=O)N2CCCCC2)S(=O)(=O)c2ccc(C)cc2)cc1	–	–	–	–	·	·
CCOC(CNC(=O)c1c[nH]c2ccc(S(=O)(=O)N3CCc4ccccc43)cc2c1=O)OCC	–	–	–	–	·	·
CCCCNC(=O)OCC(C)O (configuration not stated)	–	–	–	–	·	·
O=C(NCCOc1ccccc1)c1cnc(NCCN2CCOCC2)s1	–	–	–	–	·	·
CC(=O)N1CCN(CC(=O)N2CCc3ccccc3C2)CC1	–	–	82.8	–	–	–
COc1ccccc1C(=O)Nc1ccc2c(c1)C(=O)Nc1cc(Cl)ccc1O2	–	–	–	–	·	·
CC(=O)n1c2c(c3ccccc31)OC(N)=C(C#N)C2c1ccc(F)cc1 (configuration not stated)	–	–	–	–	·	·
Cc1ccc(C(=O)Nc2nc3ccc4sc(C)nc4c3s2)cc1	–	–	–	–	·	·
COc1ccc(CNC(=O)c2cnn3c2NC(c2ccc4c(c2)OCO4)CC3C(F)(F)F)cc1 (configuration not stated)	–	–	68	–	–	–
CCCCOC(=O)c1ccc(NC(=O)CN(C)C2CCN(C)CC2)cc1	–	–	58	–	–	–
O=C1C(=O)N(CCN2CCOCC2)C(c2cccs2)/C1=C(/O)c1ccc(F)cc1 (configuration not stated)	–	–	–	–	·	·
COc1ccc(CN2CCN(C/C=C/c3ccccc3)CC2)cc1	–	–	–	–	·	·
O=C(Cn1nc2c3c4c(sc3ncn2c1=O)CCCC4)NC1CCCCC1	–	–	–	–	·	·
N#C/C(=C\c1ccc(N2CCOCC2)c([N+](=O)[O-])c1)c1ccccn1	–	–	–	–	·	·
CN(CCc1ccccn1)C(=O)COc1ccc2ccccc2c1	–	–	84	–	–	–
CC(C)CNC(=O)C(=O)NCC1OCCCN1S(=O)(=O)c1ccc(Cl)cc1 (configuration not stated)	–	–	64.5	–	–	–
C=CCOc1ccc(/C=C2/C(=O)ON=C2c2ccccc2)cc1	–	–	65	–	·	·
O=C(Nc1cccc(O)c1)/C(=C/c1ccc([N+](=O)[O-])cc1)NC(=O)c1ccccc1	–	–	52	–	–	–
SMILES	GPR151 activ	TEAD-YAP inh	MITF primary	FBW7 activator	MITF inh conf	AlphaScreen intf2
CC(NC(=O)CN(C)C1CCN(C)CC1)c1ccccc1 (configuration not stated)	–	–	59	–	–	–
COc1ccc(CNC(=O)CNCC2(N3CCOCC3)CCCCC2)cc1	–	–	55	–	–	–
O=C(Nc1nn[nH]n1)C12CC3CC(C1)CC(c1ccccc1)(C3)C2	–	–	53	–	–	–
CCOc1ccccc1N1CCN(CC(O)COCc2ccccc2OC)CC1 (configuration not stated)	–	–	74.1	–	–	–
CC(C)C(OC(=O)c1ccc(Cl)nc1)C(=O)NC(C)(C)C (configuration not stated)	–	–	–	–	·	·
O=C(c1ccco1)N1CCN(Cc2cccnc2)CC1	–	–	66	–	–	–
O=C1CC(N2CCN(CC3CCCO3)CC2)C(=O)N1Cc1ccccc1 (configuration not stated)	–	–	75	–	–	–
CCOC(=O)c1ccc(N2C(=O)C(Cl)=C(Nc3ccccc3C(=O)O)C2=O)cc1	–	–	56.4	–	–	–
c1ccc(Nc2nc(Nc3ccc(N4CCOCC4)cc3)nc3c2ncn3-c2ccsc2)cc1	–	–	–	–	·	·
COc1ccc(C(CCN)c2ccccc2)cc1 (configuration not stated)	–	–	–	–	·	·
